Data from paper PMC5540273 (PLoS ONE, 2017).

The compounds below were run on CAMK1. Details: concentration: 1 μM, replicates: in singlicate; n = 1.
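Further: KINOMEscan kinase panel screen.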

| Structure (SMILES) | %Inh |
| --- | --- |
| COc1cccc(C(=O)Nc2cccc(Oc3ccc4nc(NC(=O)C5CC5)cn4n3)c2)c1 | 16% |
| Cl.Cl.NCC(NC(=O)c1cc(-c2ccccc2)c(-c2ccnc3[nH]ccc23)s1)c1ccccc1 (centres unmarked) [GSK1321561] | 4% |
| CC(=O)Nc1nc2cnc(Nc3cc(NC(=O)c4cccc(C5(C#N)CC5)c4Cl)ccc3C)nc2s1 | 35% |
| COc1cccc(NC(=O)NC2CCN(c3ccnc(Nc4cc(OC)c(OC)c(OC)c4)n3)C2)c1 (centres unmarked) [GSK1379763] | 26% |
| COc1cc2c(cc1OCCN1CCNCC1)ncc1c3ccc(C#N)cc3[nH]c21 | 10% |
| CSc1cccc2c(-c3ccncn3)c(-c3ccc(F)cc3)nn12 [GW514786] | 0% |
| Cn1cc(-c2ccc3c(c2)CCN3C(=O)Cc2cccc(Cl)c2)c2c(N)ncnc21 [GSK2606590] | 26% |
| CCS(=O)(=O)c1ccc(OC)c(Nc2nccc(-c3c(-c4cccc(NC(=O)c5c(F)cccc5F)c4)nn4ncccc34)n2)c1 [GSK326180] | 9% |
| CCn1c(-c2nonc2N)nc2c(C#CC(C)(C)O)ncc(OCCCCN)c21.O=C(O)C(F)(F)F.O=C(O)C(F)(F)F [GSK507274] | 31% |
| O=C(Nc1cccc(-c2nn3ccccc3c2-c2ccnc(Nc3cccc(C(F)(F)F)c3)n2)c1)c1c(F)cccc1F [GSK292658] | 4% |
| CN(c1ccc(NC(=O)Nc2cc(C(F)(F)F)ccc2F)cc1)c1ccnc(Nc2ccc(S(N)(=O)=O)cc2)n1 [GW809893] | 48% |
| COc1cc(Nc2ncc3c(C)nc(-c4cc5ccccc5[nH]4)n3n2)cc(OC)c1OC [GW869516] | 19% |
| Cc1ccc(C)c(NC(=O)NC2CCN(c3ccnc(Nc4ccc(F)cc4)n3)C2)c1 (centres unmarked) [GSK1379720] | 2% |
| c1ccc(Oc2ccc(Nc3ccnc4cc(-c5ccc(CNCCN6CCOCC6)o5)ccc34)cc2)nc1 [GW567145] | 26% |
| COc1cc(Nc2nccc(-c3c(-c4cccc(NC(=O)c5c(F)cccc5F)c4)nn4ncccc34)n2)cc(OC)c1OC [GSK327238] | 58% |
| COc1cc(Nc2nccc(N3CCC(NC(=O)Nc4cccc(C(C)=O)c4)C3)n2)cc(OC)c1OC (centres unmarked) [GSK1379753] | 42% |

| Structure (SMILES) | %Inh |
| --- | --- |
| Cl.Cl.NCC(NCc1ccc(-c2ccnc3[nH]ccc23)s1)c1ccccc1 (centres unmarked) [GSK1321565] | 10% |
| Oc1cc(Nc2ccnc3cc(I)ccc23)ccc1F [GW552771] | 19% |
| Cc1ccc(C(=O)Nc2ccc(Nc3ccnc4cc(-c5nccs5)ccc34)cc2O)cc1.Cl [GW494702] | 13% |
| C[C@@H]1CC[C@@H](C(=O)Nc2ccccc2)CN1c1cc(-c2ccc3c(N)n[nH]c3c2)nc(N)n1 [GSK2286062] | 28% |
| Nc1ncc(-c2cccnc2)c2scc(-c3ccc4c(c3)CCN4C(=O)Cc3ccccc3)c12 [GSK683281] | 22% |
| Cl.c1ccc(-c2ccc3c(Nc4ccc5[nH]ccc5c4)ccnc3c2)nc1 [GW440138] | 0% |
| CCn1c(-c2nonc2N)nc2c(C#CC(C)(C)O)nc(OC[C@H](N)c3ccccc3)cc21 [GSK943949] | 0% |
| Cn1cc(-c2ccc3c(c2)CCN3C(=O)Cc2cccc(F)c2)c2c(N)ncnc21 [GSK2603358] | 79% |
| O=C(Nc1cccc(-c2nn3ncccc3c2-c2ccnc(Nc3ccccc3)n2)c1)c1c(F)cccc1F [GSK198271] | 39% |
| COc1cc(Nc2nccc(-c3c(-c4cccc(NC(=O)c5c(F)cccc5F)c4)nn4ccccc34)n2)cc(OC)c1OC [GSK323521] | 31% |
| FC(F)(F)c1ccc(/C=C/c2cncnc2Nc2ccc3[nH]c(Cc4ccccc4)nc3c2)cc1 [GW709199] | 0% |
| CC(C)(C)c1ccc2nccc(Nc3cccc(O)c3)c2c1 [GW856795] | 0% |
| CCc1ccc(-c2ccc3c(c2)-c2c(cnn2C)S(=O)(=O)N3C)cc1 | 2% |
| COc1cccc(C2=C(Nc3ccc(Cl)c(C(=O)O)c3)C(=O)NC2=O)c1 [SB-390769] | 0% |
| NCCCC(NC(=O)c1cc(Br)c(-c2ccnc3[nH]ccc23)s1)c1ccccc1.O=C(O)C(F)(F)F.O=C(O)C(F)(F)F (centres unmarked) [GSK1287544] | 13% |
| COC(=O)Nc1nc2ccc(Oc3ccc(NC(=O)Nc4cc(C(F)(F)F)ccc4F)cc3)cc2n1C.Cl [GW692089] | 0% |
